# Measurements taken from PubChem BioAssay (NCI).
# Where “and” joins values, the source holds several entries; their conditions need not be identical. Identical values can stand only once. The panel holds about 83,000 compounds, 20% with a hit somewhere; the sample as a whole holds those more often.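 Single-concentration screen, 48 h exposure, 96-well plates. Endpoint: percent growth. Below 10 = active.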 Calls of active or inactive are those of the source. *1 amine or outer side, *2 acyl side, *3 side chain or, on linkers, in order; H or OH if unused. Where a SMILES comes first, the peptide text is derived from it. [ ]: non-standard residue; d: D form. The star is where a group is joined. X5 = CCC(=O)CC1CC(C)CC(C(=O)[*:2])N1[*:1]; X4 = CCCCCCCCC(C)C(=O)*; Aib = CC(C)(N)C(=O)O; X6 = CC(CN(C)CCO)N*
# System: EKVX NSCLC
# Experiment: NCI-60 one-dose screen, 48 h (100 = growth as untreated, 0 = no growth, -100 = all killed)
# Conditions: 10 µM unless noted
# Method: Growth inhibition of the EKVX human Non-Small Cell Lung tumor cell line is measured as a screen for anti-cancer activity. Cells are grown in 96 well plates and exposed to the test compound for 48 hours. Compounds are tested at a single concentration, which is 10^-5 M for most compounds. The reported endpoint is percent growth (GI% or GIPRCNT), where numbers from 0 - 100% represent growth inhibition, and numbers from -100% - 0 represent cell death. For example, a value of 40 represents 60% growth inhibition. A value of 0 means no net growth occurred over the course of the experiment. A value of -40 indicates 40% of cells at the beginning of the experiment died by the end of the experiment. A value of -100 means all cells are dead at the end of the experiment.
# NCI-60 Human Tumor Cell Lines Screen was performed using the standard one-dose NCI protocol, which is described in more detail at https://dtp.cancer.gov/discovery_development/nci-60/default.htm.
# Compounds with GIPRCNT values below 10 were considered active. Activity score was based on GIPRCNT using the following formula: […]
# Score is 0 for GIPRCNT values of 100 or above, 50 for GIPRCNT values of 0, and 100 for GIPRCNT values of -100.
row,Compound,growth
1,COc1cc(NC(=O)C2=C(C)NC(C)=C(C(=O)Nc3cc(OC)c(Cl)cc3OC)C2c2cccc([N+](=O)[O-])c2)c(OC)cc1Cl,28.7% (inactive)
2,NC1=C(Br)C(=O)c2ncccc2C1=O,-14.2% (active)
3,COc1cc(/C=C/c2ccnc3ccccc23)cc(OC)c1OC,55.3% (inactive)
4,Cc1nc([N+](=O)[O-])c(Sc2nncc(-c3ccccc3)n2)n1C,79.7% (inactive)
5,COC(=O)c1cc([N+](=O)[O-])cc([N+](=O)[O-])c1Cl,98.1% (inactive)
6,CC(=O)C1Cc2ccccc2C1=O (stereo not given),80.6% (inactive)
7,S=C(S)OCN1CCOCC1,97.4% (inactive)
8,OC(c1cc(-c2ccc(C(F)(F)F)cc2)nc(C(F)(F)F)c1)C1CCCCN1 (stereo not given),27.2% (inactive) and 3.74% (active) and 67.6% (inactive)
9,CCCCCCCCCCCC[n+]1ccccc1 (tested in a mixture with another compound),-20.5% (active)
10,CN(C)c1ccc2cc3c(cc2c1)Oc1ccccc1N3.[Cl][Zn][Cl],89.9% (inactive)
11,CCC(C)C(N)C(=O)NC(CC(N)=O)C(=O)NC(CC(C)C)C(=O)NC(CCCCN)C(=O)NC(C)C(=O)NC(CC(C)C)C(=O)NC(C)C(=O)NC(C)C(=O)NC(CC(C)C)C(=O)NC(C)C(=O)NC(CCCCN)C(=O)NC(CCCCN)C(=O)NC(C(=O)NC(CC(C)C)C(N)=O)C(C)CC (stereo not given),91.2% (inactive)
12,NC(=S)N/N=C\c1nccc2c(C(F)(F)F)cccc12,1.87% (active)
13,Cc1nnc(N/N=C/c2ccc([N+](=O)[O-])o2)[nH]c1=O,-17.2% (active)
14,COC(=O)c1nc(=S)[nH]c(C(=O)OC)c1C(=O)c1ccc(Cl)c(Cl)c1,100% (inactive)
15,Cc1cc(=O)oc2cc(O)cc(O)c12,99.3% (inactive)
16,O=C(C[P+](c1ccccc1)(c1ccccc1)c1ccccc1)c1ccccc1,88.5% (inactive)
17,CCCCCCCCC(=O)OCCCC(CCC(CCC1CCCO1)OC(=O)CCCCCCCC)OC(=O)CCCCCCCC (stereo not given),94.1% (inactive)
18,Cn1ccc(=Nc2ccc(NC(=O)c3ccc(N=c4ccn(C)c5ccc([N+](=O)[O-])cc45)cc3)cc2)cc1,77.5% (inactive)
19,CCSc1nc2ccccc2o1,104% (inactive)
20,CCc1cccc(CC)c1N1C(=O)C=CC1=O,113% (inactive)

row,Compound,growth
1,N#CCc1cccc2ccccc12,101% (inactive)
2,O=C1C=Cc2ccccc2/C1=C/c1nc(-c2ccccc2)oc1O,78.7% (inactive)
3,COC1CC(C)C(OC)c2cc(O)cc(c2O)NC(=O)/C(C)=C/C=C\C(C)C(OC(N)=O)/C(C)=C\C(C)C1OC (stereo not given),41% (inactive)
4,CCC1CCCCN1C(=S)N/N=C(\C)c1ccccn1 (stereo not given),10.9% (inactive)
5,CCCOC(=O)c1nc(N(CC2CCCCC2)C(=O)NC)sc1/N=C/c1ccccc1,9.94% (active)
6,COC(=O)C(=[N+]=[N-])C(=O)c1ccc([N+](=O)[O-])o1,111% (inactive)
7,c1ccc(C2NCCNC2c2ccccc2)cc1 (stereo not given),103% (inactive)
8,O=C1C=CC(=O)N1c1ccccc1,99.6% (inactive)
9,S=C=Nc1ccc(N2CCOCC2)cc1,91.7% (inactive)
10,NNc1cccc([N+](=O)[O-])c1,79.9% (inactive)
11,CCOC(=O)C1=C(C(=O)c2ccccc2)C(c2cccc([N+](=O)[O-])c2)C(C(=O)c2ccccc2)=C(C(=O)OCC)N1,87.9% (inactive)
12,Cn1c(-c2ccccc2)c(/C=C/C2=[N+](C)c3ccccc3C2(C)C)c2ccccc21,20% (inactive)
13,O=C(Cc1ccccc1)C(F)(F)F,99.1% (inactive)
14,CC(C)c1ccc(C(=O)OC2CCCC2)cc1,92.6% (inactive)
15,NCCCN(CCCN)CCCNCc1c2ccccc2c(CNCCCN(CCCN)CCCN)c2ccccc12,89.4% (inactive)
16,Oc1ccc(Cl)cc1C(c1cc(Cl)ccc1O)C(Cl)(Cl)Cl,13.7% (inactive)
17,CCCCCCCCC(C)C(=O)N1CCCC1C(=O)N1C(CC(=O)CC)CC(C)CC1C(=O)NC(C)C(=O)NC(C)(C)C(=O)NC(C)(C)C(=O)NC(C(=O)NC(C)C(=O)NC(C)(C)C(=O)NC(C)(C)C(=O)NC(C)CN(C)CCO)C(C)CC (stereo not given) (X4-P[X5]A[Aib][Aib]IA[Aib][Aib]-X6; configuration not given here),-25.3% (active)
18,NC(=S)Nc1ccc2c(c1)Cc1ccccc1-2,67.1% (inactive)
19,CCCc1cc(=O)oc2c3c(c4c(c12)OC(C)(C)CC4)OC(C)[C@H](C)[C@@H]3O (stereo not given in full),90% (inactive)
20,COc1ccc2nc3cc([N+](=O)[O-])ccc3c(NNc3ccccc3)c2c1,83.1% (inactive)
